HepG2 viability = qHTS for Inhibitors of TGF-b: Cytotox Counterscreen; Potency, µM (series often up to 46.1 µM), without a hit: at the highest dose activity change, negative = cytotoxicity, usual class: cytotoxic; HepG2 CAGA-GFP viability, ATP luminescence, 18 h; 410,000 compounds, 0.76% hits; AID 588856, 2011; note: potency is the fitted concentration of half-maximal effect
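HepG2 CAGA-GFP cells (1000/well, DMEM with 1% FBS) received compound, then TGF-beta at 500 pg/mL final, and were incubated 18 hours at 37 degrees C. Viability was read by CellTiter-Glo luminescence. Media-only wells were set as complete cell-killing and DMSO as no toxicity.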
TDP1 block = qHTS Assay for Inhibitors of Tyrosyl-DNA Phosphodiesterase (TDP1). recombinant TDP1, AlphaScreen DNA substrate cleavage. 350,000 compounds, 0.28% hits. Tyrosyl-DNA phosphodiesterase 1 (Homo sapiens), Q9NUW8. AID 485290, 2010. Potency, µM (series often up to 130 µM), without a hit: at the highest dose activity change, negative = inhibition, most hits filed as inhibitors; note: potency is the fitted concentration of half-maximal effect; % is set by controls: 0 for no effect and ±100 for the full control effect; nearly all actives have a fitted effect of over 40% in size
Target sequence (Q9NUW8 whole entry, looked up): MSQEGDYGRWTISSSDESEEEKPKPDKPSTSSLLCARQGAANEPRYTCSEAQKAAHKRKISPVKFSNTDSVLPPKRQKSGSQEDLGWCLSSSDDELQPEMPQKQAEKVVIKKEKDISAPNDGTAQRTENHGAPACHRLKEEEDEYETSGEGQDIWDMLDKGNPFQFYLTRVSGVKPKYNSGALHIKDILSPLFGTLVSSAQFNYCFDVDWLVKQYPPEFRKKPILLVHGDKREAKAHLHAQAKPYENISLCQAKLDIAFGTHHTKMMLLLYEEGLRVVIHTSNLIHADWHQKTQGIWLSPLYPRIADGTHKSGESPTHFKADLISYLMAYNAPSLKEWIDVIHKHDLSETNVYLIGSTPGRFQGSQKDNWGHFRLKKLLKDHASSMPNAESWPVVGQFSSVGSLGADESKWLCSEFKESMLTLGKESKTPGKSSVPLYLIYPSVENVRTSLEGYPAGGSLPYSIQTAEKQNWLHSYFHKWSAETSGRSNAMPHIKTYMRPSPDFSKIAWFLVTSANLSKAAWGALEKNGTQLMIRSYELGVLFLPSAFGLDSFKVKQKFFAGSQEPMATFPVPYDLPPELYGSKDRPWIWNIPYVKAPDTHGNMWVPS
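Steps: enzyme plus compound, 15 min RT; add biotin/phosphotyrosine-FITC oligonucleotide (15 nM final), react 5 min; add donor/acceptor beads (10 ug/ml final), 10 min; read AlphaScreen. Tdp1 at 1 nM final.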
TGFb inhibitor = qHTS for Inhibitors of TGF-b; 410,000 compounds, 1.2% hits; Potency, µM (series often up to 46.1 µM), inactives show at the highest dose activity, negative = inhibition, hits mostly inhibitors; AID 588855, 2011; HepG2 CAGA-GFP TGF-b/SMAD3 reporter, GFP fluorescence, 18 h; TGF-beta stimulated, 500 pg/mL final; note: potency is the fitted concentration of half-maximal effect; % is set by controls: 0 for no effect and ±100 for the full control effect; nearly all actives have a fitted effect of over 65% in size
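HEPG2 CAGA-GFP reporter cells (1000/well, DMEM with 1% FBS) received compounds, then recombinant TGF-beta at 500 pg/mL final for 18 hours at 37 degrees C. Per-cell GFP summed per well was normalised to unstimulated and stimulated DMSO controls before curve fitting.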
DT40 TDP1 no CPT = qHTS for Inhibitors of human tyrosyl-DNA phosphodiesterase 1 (TDP1): qHTS in cells in absence of CPT; DT40 Tdp1-/- hTDP1 cells, no CPT, ATP luminescence, 48 h; 420,000 compounds, 15% hits; Potency, µM (doses to about 46.2 µM), for the others: top-dose activity change, negative = growth inhibition, actives largely listed as inhibitors; note: potency is the fitted concentration of half-maximal effect; % is set by controls: 0 for no effect and ±100 for the full control effect; nearly all actives have a fitted effect of over 55% in size
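A cellular qHTS used chicken DT40 cells lacking endogenous Tdp1 but carrying stably transfected human TDP1. Compounds were applied without camptothecin, and cell growth kinetics were judged by ATP-dependent luminescence after ≥48 hr.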
IL1B secr inh = qHTS for Inhibitors of Inflammasome Signaling: IL-1-beta AlphaLISA Primary Screen; 360,000 compounds, 4.7% hits; activity change, % at 57.5 µM; AID 743279, 2014; THP-1 LPS/ATP IL-1B secretion, AlphaLISA, 16 h; hits give low values; in the data active = activity change below about -50%; inconclusive = mostly about -30% to -49%; note: % is set by controls: 0 for no effect and ±100 for the full control effect
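Secreted IL-1B measured by AlphaLISA bead assay after 16 h compound exposure of THP-1 cells; compounds (final up to 57.5 uM) added 1 h before LPS (250 ng/mL) and ATP (1.25 mM) stimulation; lower signal means less secretion.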
DT40 TDP1 CPT = qHTS for Inhibitors of human tyrosyl-DNA phosphodiesterase 1 (TDP1): qHTS in cells in presence of CPT; chicken DT40 Tdp1-/-;hTDP1 cells + 20 nM CPT, ATP luminescence, 48 h; Potency, µM (highest dose often 46.2 µM), for inactives: at the top dose activity change, negative = growth inhibition, actives largely listed as inhibitors; 420,000 compounds, 12% hits; AID 686979, 2013; note: potency is the fitted concentration of half-maximal effect; % is set by controls: 0 for no effect and ±100 for the full control effect; nearly all actives have a fitted effect of over 55% in size
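Chicken DT40 Tdp1-/- cells stably complemented with human TDP1 were seeded at 400 cells/well in medium containing 20 nM camptothecin, exposed to pin-transferred compounds, and grown at 37 °C for at least 48 hr. Viability was read as ATP luminescence.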
* marks the source's active call; other numbers are inactive results; ? = inconclusive; . = not tested or not shown; [ ] = another dose, or the depositor's remark. Sampled rows, rich in hits. Any-hit rate of the full collection: about 19%. Unless noted, calls come from the whole dose curve; as a rule, active = well fitted curve in the direction sought with a large enough effect; inconclusive = small, poorly fitted or top-dose-only effect, or another doubt; inactive = no such curve, though single readings can be large; an effect the other way counts as inactive or inconclusive.

SMILES | HepG2 viability | TDP1 block | TGFb inhibitor | DT40 TDP1 no CPT | IL1B secr inh | DT40 TDP1 CPT
CCCc1nc2ccccc2c(=O)n1-c1ccccc1OC | -3.0% | 2.1% | -3.6% | 20.6µM* | 5.0 | ?
CN1CCCC2(CCN(C(=O)c3csnn3)CC2)C1 | . | . | . | -2.6% | . | 11.4%
Cc1cccc(-n2c(/C=C/c3ccccn3)nc3ccccc3c2=O)c1 | -21.8% | -19.6% | -2.3% | ? | -52.1* | 23.1µM*
NC(=O)c1ncn([C@@H]2O[C@H](CO)[C@@H](O)[C@H]2O)n1 | -0.1% | 2.7% | 10.3% | 1.03µM* | -10.4 | 1.46µM*
Cc1cccn2c(=O)cc(COc3cccc(NC(=O)COc4ccc(F)cc4)c3)nc12 | 2.7% | 0.0% | -20.5% | 8.2µM* | . | ?
CCc1cc(-c2nnn(CCC3COCCO3)c2CC)cc(CC)c1-c1cn(Cc2ccc3ccccc3c2)nn1 (stereo not drawn) | -18.8% | . | -1.2% | 8.2µM* | 3.6 | 20.6µM*
Cc1ccc(-c2nc3ccccc3c(=O)n2-n2cccc2)cc1 | -22.7% | 5.8% | 2.6% | 11.6µM* | -8.0 | 16.4µM*
Cc1ccccc1C(=O)N1Cc2cnnn2-c2ccccc2C1C#N (stereo not drawn) | -0.9% | . | ? | -19.7% | 11.6 | -8.5%
COc1ccc(C(=O)Nc2ccccc2-c2nnn(CC(=O)Nc3ccc4c(c3)OCCO4)n2)cc1 | -25.8% | 0.0% | -4.6% | ? | -4.1 | ?
CC(C)Oc1ccc(CCN)cc1Cl | 12.1% | 2.3% | 6.8% | 5.8µM* | 4.3 | 5.17µM*
CC(=O)c1cn(Cc2ccccc2C#N)c2ccccc12 | -10.2% | 0.0% | -21.4% | 1.03µM* | 0.0 | 2.06µM*
CC(C)C[C@H](NC(=O)[C@H](Cc1ccccc1)NC(=O)CNC(=O)[C@H](CO)NC(=O)[C@@H](N)Cc1ccc(O)cc1)C(=O)N[C@H](C(=O)O)[C@H](C)O | . | 6.1% | . | 2.0%[4.12 µM] | . | -1.9%[4.12 µM]
Cc1nc(NS(=O)(=O)c2cccc([N+](=O)[O-])c2)sc1C(C)(C)C | -17.0% | . | ? | 3.9% | 11.4 | -7.0%
CC[C@@H]([C@H](C)O)n1ncn(-c2ccc(N3CCN(c4ccc(OC[C@@H]5CO[C@@](Cn6cncn6)(c6ccc(F)cc6F)C5)cc4)CC3)cc2)c1=O | . | . | . | ? | . | -6.7%
COC(=O)C1=C(c2ccc(C(C)=O)cc2)C[C@@H]2CC[C@H]1N2C(=O)N1CCC(C)CC1 | -2.0% | 0.9% | -5.5% | 20.6µM* | -0.6 | 18.4µM*
ClC1=C(Cl)C2(Cl)C3C4CC(C5OC45)C3C1(Cl)C2(Cl)Cl (stereo not drawn) | . | 7.7%[56.1 µM] | . | . | . | .
CCOP(=S)(OCC)Oc1cc(C)oc(=O)c1Cl | 14.9% | -2.5% | -1.2% | ? | 7.0 | ?
CCCCCn1c(=O)c(C(=O)Nc2ncccc2C)c(O)c2ccccc21 | -7.4% | . | 16.4% | ? | 4.4 | ?
CCOC(=O)C1(c2ccccc2)CCCN(C)CC1 (stereo not drawn) | . | . | . | -6.3% | . | -25.3%
CCC1CN2CCc3cc(OC)c(OC)cc3C2CC1CC1NCCc2cc(OC)c(OC)cc21 (stereo not drawn) | . | -6.8%[56.1 µM] | . | 0.146µM* | . | 0.206µM*
O=C(NCc1ccccc1)c1cccc(Nc2nc3ccccc3n3nnnc23)c1 | -1.7% | 6.2% | -4.1% | 14.6µM* | . | 20.6µM*
Fc1ccc(N2CCN(c3ncnc4c3nc3n4CCCCC3)CC2)cc1 | 3.3% | -1.2% | ? | 18.4µM* | . | -18.7%
CN[C@@H](C)[C@H]1CC[C@@H](N)[C@@H](O[C@@H]2[C@@H](O)[C@@H](O[C@H]3OC[C@@](C)(O)[C@@H](NC)[C@@H]3O)[C@H](N)C[C@@H]2N)O1 (tested in a mixture with another compound) | . | 8.5%[56.1 µM] | . | . | . | .
CC(C)CCn1c(=O)c(C(=O)NCc2ccc3c(c2)OCO3)c(O)c2ccccc21 | -26.6% | . | 2.8% | ? | 78.8 | ?
Cc1cc(O)c2c(c1)C(=O)C13C(=C2O)C(=O)[C@H]2[C@@H](O)[C@@H]1[C@H]1[C@H](O)[C@@H]3C(=O)C3=C(O)c4c(O)cc(C)cc4C(=O)C312 (stereo partly drawn) | -68.4% | . | ? | 1.16µM* | 27.2 | 0.651µM*
SMILES | HepG2 viability | TDP1 block | TGFb inhibitor | DT40 TDP1 no CPT | IL1B secr inh | DT40 TDP1 CPT
CN1C[C@@H](NS(=O)(=O)N(C)C)C[C@@H]2c3cccc4c3c(cn4C)C[C@H]21 | . | 10.6% | . | ? | . | -29.5%
CN(C)c1ccc([P+](=O)c2ccc(N(C)C)cc2)cc1 | -2.0% | 2.5% | 8.1% | 20.6µM* | -21.0 | ?
COc1ccc(-n2c(CNCCc3ccc(C)cc3)nc3ccccc3c2=O)cc1 | -84.4% | . | -14.7% | ? | -4.2 | ?
Cc1cccc(-n2c(/C=C/c3c[nH]c4ccccc34)nc3ccccc3c2=O)c1 | -8.4% | 5.7%[12.3 µM] | -20.0% | 2.59µM* | . | 2.59µM*
O=c1c2ccccc2nc(-c2ccc(Cl)cc2Cl)n1-c1nccs1 | -26.5% | -2.7% | -56.5% | 13µM* | 0.0 | ?
CCOP(=S)(OCC)Oc1ccc2c(C)c(Cl)c(=O)oc2c1 | -33.8% | . | -8.9% | 6.51µM* | -12.3 | ?
COc1ccc(S(=O)(=O)NC(CC(=O)N2CCc3ccccc32)c2ccco2)cc1 (stereo not drawn) | -0.2% | 0.0% | ? | -48.7% | 21.9 | -40.9%
CCOC(=O)c1cccc(C2=C(CNC(=O)c3cccnc3)[C@H]3CC[C@@H](C2)N3Cc2ccccc2)c1 | -30.5% | . | -2.3% | 20.6µM* | ? | ?
Cc1ccc(-c2nc3ccccc3c(=O)n2-c2ccncc2)cc1 | 9.7% | 3.0% | -5.1% | ? | -6.8 | -27.3%
COc1ccc2c3c1O[C@H]1[C@@H](O)C=C[C@H]4C(C2)NCCC341 (stereo partly drawn) | . | 3.7% | . | . | . | .

High-throughput results (PubChem)
